Measured values taken from PubChem BioAssay (NCI).
Values joined by “and” are separate entries in the source; they are usually repeats but may differ in a detail not shown here. Identical values can stand only once. This is part of a sample that, as a whole, favours compounds with a hit. Of some 83,000 tested, about 20% had one in any assay.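 Cells were grown in 96-well plates and exposed to the test compound at a single concentration for 48 hours; results are reported as percent growth, with values below 10 considered active.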 Active and inactive are the calls of the source.

Experiments:
Assay in all cases: NCI-60 one-dose screen, 48 h (100 = growth as untreated, 0 = no growth, -100 = all killed)
SK-MEL-2 melanoma = conditions: 10 µM
EKVX NSCLC = conditions: 10 µM
SN12C renal = conditions: 10 µM
UO-31 renal = conditions: 10 µM
TK-10 renal = tested on: TK-10 renal
ACHN renal = conditions: 10 µM
A498 renal = conditions: 10 µM
CCRF-CEM leukemia = conditions: 10 µM
MOLT-4 leukemia = conditions: 10 µM
SR leukemia = conditions: 10 µM
RPMI-8226 leukemia = conditions: 10 µM
OVCAR-8 ovarian = conditions: 10 µM
OVCAR-5 ovarian = conditions: 10 µM
OVCAR-4 ovarian = conditions: 10 µM
SK-OV-3 ovarian = conditions: 10 µM
IGROV1 ovarian = conditions: 10 µM
OVCAR-3 ovarian = conditions: 10 µM
HS 578T breast = conditions: 10 µM
NCI/ADR-RES ovarian = conditions: 10 µM
CAKI-1 renal = conditions: 10 µM

Measured: growth

Nc1ccc(CC(=O)O)c(N)c1
active: CCRF-CEM leukemia -27.4%
inactive: SK-MEL-2 melanoma 113% | EKVX NSCLC 101% | SN12C renal 102% | UO-31 renal 89% | TK-10 renal; 10 µM unless noted 105% | ACHN renal 104% | A498 renal 62.8% | MOLT-4 leukemia 101% | SR leukemia 95.2% | RPMI-8226 leukemia 104% | OVCAR-8 ovarian 106% | OVCAR-5 ovarian 96.1% | OVCAR-4 ovarian 98.6% | SK-OV-3 ovarian 93% | IGROV1 ovarian 106% | OVCAR-3 ovarian 97.2% | HS 578T breast 96.7% | NCI/ADR-RES ovarian 96.5%

CC(=O)N(C)c1ccc([N+](=O)[O-])cc1
inactive: SK-MEL-2 melanoma 92% | EKVX NSCLC 122% | SN12C renal 96.9% | UO-31 renal 104% | TK-10 renal; 10 µM unless noted 95.8% | ACHN renal 99.4% | A498 renal 116% | CCRF-CEM leukemia 119% | MOLT-4 leukemia 75.9% | SR leukemia 105% | RPMI-8226 leukemia 120% | OVCAR-8 ovarian 99.6% | OVCAR-5 ovarian 91.8% | SK-OV-3 ovarian 106% | IGROV1 ovarian 117% | OVCAR-3 ovarian 118% | HS 578T breast 120% | NCI/ADR-RES ovarian 106%

S=c1[nH]ccn1-c1ccccc1Cl
inactive: SK-MEL-2 melanoma 118% | EKVX NSCLC 112% | SN12C renal 116% | UO-31 renal 94.2% | TK-10 renal; 10 µM unless noted 128% | ACHN renal 101% | A498 renal 101% | CCRF-CEM leukemia 96.6% | MOLT-4 leukemia 97.4% | RPMI-8226 leukemia 95.6% | OVCAR-8 ovarian 105% | OVCAR-5 ovarian 114% | OVCAR-4 ovarian 103% | SK-OV-3 ovarian 111% | IGROV1 ovarian 108% | OVCAR-3 ovarian 98.2% | HS 578T breast 142% | NCI/ADR-RES ovarian 115%

c1ccc2c(N3CCCCC3)ncnc2c1
inactive: SK-MEL-2 melanoma 92.6% | EKVX NSCLC 94% | SN12C renal 91.1% | TK-10 renal; 10 µM unless noted 90.9% | ACHN renal 81.9% | CAKI-1 renal 91% | A498 renal 106% | CCRF-CEM leukemia 93.2% | MOLT-4 leukemia 91.2% | SR leukemia 105% | RPMI-8226 leukemia 66.9% | OVCAR-8 ovarian 94.4% | OVCAR-5 ovarian 99.9% | OVCAR-4 ovarian 96.8% | SK-OV-3 ovarian 94% | IGROV1 ovarian 96% | OVCAR-3 ovarian 97.3% | HS 578T breast 116% | NCI/ADR-RES ovarian 91%

C1CNC(C2=NCCN2)=N1
inactive: SK-MEL-2 melanoma 116% | EKVX NSCLC 103% | SN12C renal 102% | TK-10 renal; 10 µM unless noted 103% | ACHN renal 109% | CAKI-1 renal 99.2% | A498 renal 108% | CCRF-CEM leukemia 109% | MOLT-4 leukemia 96.4% | SR leukemia 96.1% | RPMI-8226 leukemia 109% | OVCAR-8 ovarian 102% | OVCAR-5 ovarian 105% | OVCAR-4 ovarian 105% | SK-OV-3 ovarian 104% | IGROV1 ovarian 107% | OVCAR-3 ovarian 94.2% | HS 578T breast 101% | NCI/ADR-RES ovarian 108%

CC(=O)c1sc2c(c1OC(=O)c1ccc(Cl)cc1Cl)c(=O)n(-c1ccccc1)c(=S)n2-c1ccccc1
inactive: EKVX NSCLC 51.4% | SN12C renal 13.4% | CAKI-1 renal 13.5% | OVCAR-3 ovarian 24.1%
active: SK-MEL-2 melanoma -43.9% | TK-10 renal; 10 µM -9.03% | TK-10 renal; 100 µM 2.01% and -66.5% | ACHN renal -18.2% | A498 renal -41.9% | CCRF-CEM leukemia -24.2% | MOLT-4 leukemia -11.4% | SR leukemia -10.4% | RPMI-8226 leukemia -43.1% | OVCAR-5 ovarian -4.64% | SK-OV-3 ovarian 5.36% | HS 578T breast -26.8% | NCI/ADR-RES ovarian 7.59%

C/C(=N/NC(N)=O)c1ccco1
inactive: SK-MEL-2 melanoma 108% | EKVX NSCLC 100% | SN12C renal 110% | UO-31 renal 95.8% | ACHN renal 102% | CAKI-1 renal 102% | A498 renal 111% | CCRF-CEM leukemia 106% | MOLT-4 leukemia 89.9% | SR leukemia 87.3% | RPMI-8226 leukemia 118% | OVCAR-8 ovarian 106% | OVCAR-5 ovarian 100% | OVCAR-4 ovarian 110% | SK-OV-3 ovarian 84.1% | IGROV1 ovarian 104% | OVCAR-3 ovarian 104% | NCI/ADR-RES ovarian 101%

COC(=O)C(O)c1ccccc1 (stereo not drawn)
inactive: SK-MEL-2 melanoma 103% | EKVX NSCLC 119% | SN12C renal 97% | TK-10 renal; 10 µM unless noted 106% | ACHN renal 100% | CAKI-1 renal 114% | A498 renal 132% | CCRF-CEM leukemia 98.1% | MOLT-4 leukemia 105% | SR leukemia 108% | RPMI-8226 leukemia 111% | OVCAR-8 ovarian 108% | OVCAR-4 ovarian 113% | SK-OV-3 ovarian 105% | IGROV1 ovarian 123% | OVCAR-3 ovarian 104% | HS 578T breast 125% | NCI/ADR-RES ovarian 110%

Nc1ncnc2[nH]ncc12
inactive: EKVX NSCLC 30.4% | SN12C renal 14% | CCRF-CEM leukemia 13.1% | MOLT-4 leukemia 25.9% | SR leukemia 26.1% | OVCAR-5 ovarian 20.5% | HS 578T breast 37.3%
active: SK-MEL-2 melanoma -14.1% | TK-10 renal; 10 µM unless noted 1.19% | ACHN renal 8.29% | CAKI-1 renal -9.29% | A498 renal 8.78% | RPMI-8226 leukemia 8.64% | OVCAR-8 ovarian 6.29% | SK-OV-3 ovarian 2.06% | IGROV1 ovarian 6.63% | OVCAR-3 ovarian -22.2% | NCI/ADR-RES ovarian 0.445%

O=C(CCl)Nc1ccc2c(c1)C(=O)c1ccc(NC(=O)CCl)cc1C2=O
active: SK-MEL-2 melanoma -38.8% | EKVX NSCLC -15.2% | SN12C renal -49.5% | TK-10 renal; 10 µM unless noted 3% | ACHN renal -65.7% | CAKI-1 renal -88.7% | CCRF-CEM leukemia -46.9% | MOLT-4 leukemia -31.8% | SR leukemia -27.1% | RPMI-8226 leukemia -40.3% | OVCAR-8 ovarian -23% | OVCAR-4 ovarian -43% | SK-OV-3 ovarian -9.68% | IGROV1 ovarian -62.1% | OVCAR-3 ovarian -93.2% | HS 578T breast 6.19% | NCI/ADR-RES ovarian -53.8%
inactive: A498 renal 12.4%

CC1(C)S(=O)(=O)OCCOS1(=O)=O
inactive: SK-MEL-2 melanoma 115% | EKVX NSCLC 94.8% | SN12C renal 101% | TK-10 renal; 10 µM unless noted 93.2% | ACHN renal 106% | CAKI-1 renal 93.9% | A498 renal 101% | CCRF-CEM leukemia 78.8% | MOLT-4 leukemia 102% | RPMI-8226 leukemia 104% | OVCAR-8 ovarian 99.2% | OVCAR-5 ovarian 110% | OVCAR-4 ovarian 102% | SK-OV-3 ovarian 111% | IGROV1 ovarian 108% | OVCAR-3 ovarian 110% | HS 578T breast 106% | NCI/ADR-RES ovarian 103%

CCCCOC(=O)c1ccc(C(C)C)cc1
inactive: SK-MEL-2 melanoma 99.7% | EKVX NSCLC 91.7% | SN12C renal 102% | UO-31 renal 91.7% | ACHN renal 104% | CAKI-1 renal 96.7% | A498 renal 87% | CCRF-CEM leukemia 112% | SR leukemia 102% | RPMI-8226 leukemia 110% | OVCAR-8 ovarian 106% | OVCAR-5 ovarian 102% | OVCAR-4 ovarian 102% | SK-OV-3 ovarian 90.4% | IGROV1 ovarian 100% | OVCAR-3 ovarian 106% | HS 578T breast 108% | NCI/ADR-RES ovarian 97.3%
